PubChem BioAssay (NCI)
The panel holds about 83,000 compounds, 20% with a hit somewhere; the sample as a whole holds those more often.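 Note: values are percent growth. 100 is the growth of untreated cells, values between 100 and 0 indicate rising inhibition; between -100 and 0 indicates cell death.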 Unmarked numbers belong to inactive results. Calls of active or inactive are those of the source. Rule for the calls: active = growth percent below 10; inactive = the rest.

system: DU-145 prostate; test: NCI-60 one-dose screen, 48 h (100 = growth as untreated, 0 = no growth, -100 = all killed); conditions: 10 µM unless noted

Compound	growth
O=C(CSc1nc2ccccc2c(=O)[nH]1)NCCN1CCCCC1	106%
N#Cc1c(-c2ccccc2Cl)cc(-c2c[nH]c3ccccc23)[nH]c1=O	66%
CCCCSc1nc(Nc2ccc(C(C)=O)cc2)c(C#N)c(-c2ccc(OC)cc2)n1	88.5%
N/C(=N\c1nc2ccccc2s1)NC(=O)NCCCCCCO	56.7%
O=C(NNc1ccccc1)n1c(=O)c2ccccc2c(=O)n1-c1ccccc1	104%
CC(=O)Oc1ccccc1C(=O)[Se]CC(=O)Nc1cccc(C(F)(F)F)c1	8.88% (active)
COc1ccc(Cc2nn(CC(=O)N/N=C/c3ccc(F)cc3)c(=O)c3c(C)noc23)cc1	40%
COc1ccc(C(=O)/C=C/c2ccc(Oc3nc(Nc4ccc(F)cc4)nc(N(C)C)n3)c(OC)c2)cc1	51.7%
O=C(N/N=C/c1ccc(-c2ccc(O)cc2)o1)c1[nH]c2ccc(Br)cc2c1-c1ccccc1	0.567% (active)
CC(=O)OC[C@@]1(C)C2CC[C@]3(C)C(CC=C4C5CC(C)(C)CC[C@]5(C(=O)Nc5ccc(Br)cc5)CC[C@]43C)[C@@]2(C)C[C@@H](OC(C)=O)[C@@H]1OC(C)=O (stereo partly drawn)	49%
Cc1ccc(-n2c(-c3cc4ccccc4nc3Cl)noc2=O)cc1	105%
O=c1cc(-c2ccccc2)oc2cc(OCCCC[P+](c3ccccc3)(c3ccccc3)c3ccccc3)cc(O)c12	-94.8% (active)
Cc1ccc(Cc2cnc(NC(=O)c3ccc(/C=C4\SC(=S)N(C)C4=O)cc3)s2)cc1	26.1%
C=C1CC[C@@H]2[C@]3(C)COC(c4cn[nH]c4-c4ccc(OC)cc4)O[C@@H]3CC[C@@]2(C)[C@@H]1C/C=C1/C(=O)OCC1O (stereo partly drawn)	-27.2% (active)
Cc1ccc(/C=C/c2n(Cc3ccc4ccccc4c3)c3ccccc3[n+]2Cc2ccc3ccccc3c2)cc1	-90.1% (active)
Cc1c(C(=O)NNC(=O)c2ccc(Cl)cc2)nnn1-c1ccc(Br)cc1	109%
CC(=O)Nc1cccc(Nc2nc(NCc3ccccc3)c3ccccc3n2)c1	-93.7% (active)
C[C@H](Nc1nc(NCCc2ccccc2)nc2ccccc12)c1ccccc1	-85.6% (active)
Cc1c(C(=O)NNC(=O)Nc2ccc(Cl)cc2)nnn1-c1ccc(Br)cc1	99.5%

Compound	growth
O=c1oc2ccccc2cc1-c1csc(N=Nc2c(O)[nH]c3ccc(Cl)cc23)n1	98%
O=c1c2ccccc2nc(-c2ccccc2)n1/N=C/c1ccc2ccccc2c1	55.8%
CN(C)c1nc(NCCNS(=O)(=O)c2ccc(C3=Nc4c(N)nc(N)nc4NC(c4ccccc4)C3)cc2)nc(Nc2ccc(F)cc2)n1 (stereo not drawn)	58%
O=C(O)c1cccc(-c2ccc(/C=N/NC(=O)c3[nH]c4ccc(Br)cc4c3-c3ccccc3)o2)c1	98.7%
Cc1ccc2c(N)c(C(=O)Nc3ccc(OC(F)(F)F)cc3)sc2n1	82.1%
COc1cc(/C=C/C(=O)c2nnn(-c3ccc(Cl)cc3)c2C)cc(OC)c1OC	17.3%
N#Cc1ccc(C(=O)Nn2c(N)cc3ccccc3c2=O)cc1	115%
COc1cc(-c2ccc(/C=N/NC(=O)c3[nH]c4ccc(Br)cc4c3-c3ccccc3)s2)cc(OC)c1OC	86.4%
N#Cc1c(-c2ccc(Br)cc2)nc2n[nH]c(-c3ccc(Br)cc3)c2c1-c1ccc(F)cc1	116%
Cn1nc(C(F)(F)F)cc1-c1cc(Cl)c(COc2ccc(Cl)cc2)c(-c2ccc(Cl)c(C(F)(F)F)c2)c1O	8.66% (active)
CC1=C(C(=O)OCc2ccccc2)C(c2c(O)cc(O)cc2O)n2c(nc3ccccc32)N1 (stereo not drawn)	82.3%
Cc1ncsc1-c1ccc(CNC(=O)[C@@H]2C[C@@H](O)CN2C(=O)[C@@H](NC(=O)C2(F)CC2)C(C)(C)C)c(OCCOCCOCCOCCOc2nc(Nc3cc(S(C)(=O)=O)ccc3N[C@@H](c3cccc4c3OC(F)(F)O4)c3ncccc3Cl)nc(N3CCNCC3)n2)c1	69%
N#Cc1c(-c2ccc(Cl)cc2)nc2n[nH]c(-c3ccc(Cl)cc3)c2c1-c1cccs1	65.1%
COc1cccc(-c2c(C#N)c(-c3ccc(Cl)cc3)nc3n[nH]c(-c4ccc(Cl)cc4)c23)c1	58.5%
CCCCn1c(O)c(N=Nc2nc(-c3cc4ccccc4oc3=O)cs2)c2cc(Br)ccc21	108%
C=C1CC[C@@H]2[C@]3(C)COC(c4cn(-c5ccccc5)nc4-c4ccccc4)O[C@@H]3CC[C@@]2(C)[C@@H]1C/C=C1/C(=O)OC[C@H]1O (stereo partly drawn)	8.33% (active)
CCCCCCn1c(O)c(N=Nc2nc(-c3cc4ccccc4oc3=O)cs2)c2ccccc21	10.1%
CSc1ccc(C(=O)Nc2ccc3nnn(/C(C#N)=C/c4ccccn4)c3c2)cc1	-40.3% (active)
CCOC(=O)C1=C(N)N(c2ccccc2)C2=C(C(=O)CC(C)(C)C2)C1c1cccc(Cl)c1Cl (stereo not drawn)	81%
